Assay outcomes deposited in PubChem BioAssay by National Center for Advancing Translational Sciences (NCATS).
This is a sample that favours compounds with a hit; in the whole collection about 6.1% have one here.
D1 antag: Antagonist of Human D 1 Dopamine Receptor: qHTS | D(1A) dopamine receptor (Homo sapiens), P21728 | HEK293 TREx D1 cells, calcium flux, dopamine EC80; hits give low values | activity change, negative = inhibition, % at 10 µM | actives 3.2% (n = 360,000) | AID 504652, 2011; in the data active = activity change below about -30%; also: % is scaled to controls: 0 for no effect and ±100 for the full control effect
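Inducible Hek293 Trex D1 cells (tetracycline, overnight, 30 C). Calcium dye 30–90 min RT. Antagonist mode: EC80 dopamine added after 180 s compound read.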
D1 potentiator: Potentiators of Human D1 Dopamine Receptor: qHTS | D(1A) dopamine receptor (Homo sapiens), P21728 | HEK293 TREx D1 cells, calcium flux, dopamine EC20 potentiation | potentiation, % at 10 µM | actives 0.036% (n = 360,000) | AID 504651, 2011; in the data active = potentiation above about 30%; also: 0% is about no effect
ERG-DNA inh: qHTS for Small Molecule Inhibitors of the ERG Ets/DNA interaction. Transcriptional regulator ERG (Homo sapiens), P11308. fluorescence polarization, His-ERG Ets domain / labelled DNA. Potency, µM (doses to about 76.9 µM), without a hit: at the top dose FP activity, negative = inhibition, hits mostly inhibitors. actives 0.028% (n = 370,000); active = well fitted inhibition curve with a large enough effect in the polarisation, with a control signal flat; inconclusive = small, poorly fitted or top-dose-only effect, or effect the other way, or a change in a side signal; inactive = no such curve, though single readings can be large or run the other way; the % refers to the polarisation;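 also: polarization taken with two DNA probes labelled with fluorescein and Texas red; potency is read from the fitted curve at half-maximal effect; % of control where 0% means no effect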
Target sequence (P11308 whole entry, looked up, the tested form may be a part): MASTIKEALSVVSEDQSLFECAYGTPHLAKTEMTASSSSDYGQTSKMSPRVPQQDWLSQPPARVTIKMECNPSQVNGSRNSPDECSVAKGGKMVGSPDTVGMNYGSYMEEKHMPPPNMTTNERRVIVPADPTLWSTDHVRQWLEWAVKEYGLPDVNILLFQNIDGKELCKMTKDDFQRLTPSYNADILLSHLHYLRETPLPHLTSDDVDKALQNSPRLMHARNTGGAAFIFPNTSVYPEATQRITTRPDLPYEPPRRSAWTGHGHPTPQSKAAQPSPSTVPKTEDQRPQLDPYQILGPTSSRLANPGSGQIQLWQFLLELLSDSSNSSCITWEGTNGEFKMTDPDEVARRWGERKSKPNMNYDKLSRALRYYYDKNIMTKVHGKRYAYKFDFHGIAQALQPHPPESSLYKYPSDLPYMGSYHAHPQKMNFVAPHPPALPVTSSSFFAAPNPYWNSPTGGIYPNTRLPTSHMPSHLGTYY
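His-tagged ERG Ets domain (1 uM in the protein solution; 300mM KCl, 50mM Tris-HCl, 1mM EDTA, 1mM DTT, pH 7.5) received compound, then a probe mix of 5 nM fluorescein-DNA and 100nM Texas-615-DNA. Fluorescence polarization was read for both dyes.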
D3 ag: qHTS of D3 Dopamine Receptor Agonist: qHTS. D3R DiscoveRx beta-arrestin cells, luminescence, 90 min. max activation, %. actives 0.58% (n = 410,000). AID 652048, 2013; in the data active = max activation above about 30%; also: 0% is about no effect
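Cells at 1500/well, incubated overnight, then treated with pinned compounds (dopamine as control) for 90 min at 37 degrees C. DiscoveRx reagent added for 30 - 60 minutes at room temperature; luminescence read.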
D1 agonist: Allosteric Agonists of the Human D1 Dopamine Receptor: qHTS; HEK293 T-REx D1 cells, calcium flux, agonist mode; activation, % at 2 µM; actives 1% (n = 360,000); in the data active = activation above about 30%; also: 0% is about no effect
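Tetracycline-induced HEK293 TREx D1 cells, force-coupled to calcium signalling, were dye-loaded with a no-wash calcium kit. Compound was pin-added after a 10 s baseline. Fluorescence was read kinetically at 1 cycle/s for 180 s, with calcium rises flagged as agonism.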
DRD3 antagonist: qHTS of D3 Dopamine Receptor Antagonist: qHTS | actives 2.5% (n = 360,000) | max response, negative = inhibition, % | D3R cells, DiscoveRx beta-arrestin luminescence, antagonist mode; hits give low values; in the data active = max response below about -50%; inconclusive = no clear call, values can overlap the other calls; also: % is scaled to controls: 0 for no effect and ±100 for the full control effect
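Cells plated overnight at 1500 cells/well, then exposed to library compounds with dopamine controls for 90 minutes at 37 degrees C. DiscoveRx reagent added for 30–60 minutes at room temperature; luminescence read, quantitative HTS format.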
Starred values were filed as active, the others as inactive; ? = inconclusive; · = no result given; + = active, no number; ! = a repeat was not active.

SMILES	D1 antag	D1 potentiator	ERG-DNA inh	D3 ag	D1 agonist	DRD3 antagonist
O=C(Cn1ncc2c3ccccc3n(Cc3ccc(Cl)cc3)c2c1=O)N1CCCCCC1	3	-3	2%	-10	6	·
O=C(c1cnn2c(C(F)(F)F)cc(-c3cccs3)nc12)N1CCN(C(c2ccccc2)c2ccccc2)CC1	-47*	-7	-1%	4	0	-3
CCCCn1nnnc1SCC(=O)N1CCOCC1	11	-1	1%	-5	2	-8
O=C(CNCCc1ccc(Cl)cc1)Nc1ccc(C(=O)N2CCCCC2)cc1	-16	-11	-1%	-15	34*	-8
Cc1ccc(NCC(=O)Nc2ccc(Br)cc2)cc1C	-48*	-7	3%	2	5	2
O=C(C[C@H]1C/C=C\CC[C@@H](Cc2ccc(F)cc2)C(=O)OC[C@H]2CCCN2C1=O)N[C@H](CO)Cc1ccccc1	·	·	?	32*	·	-8
CCCOc1ccccc1N/C(=N/c1nc(C)cc(C)n1)NC(=O)COc1ccc(OC)cc1	4	-8	9%	4	2	-8
CCCCN(C)C1=CC2=CC(=C(C#N)C#N)CCC2CC1 (stereo not drawn)	-85*	1	69%	1	490*	22
Cc1ccc(C(NC(=O)C2CCN(Cc3ccc(Oc4ccccc4)cc3)CC2)c2ccccn2)cc1 (stereo not drawn)	·	·	·	-12	·	-83*
COc1ccc(OC)c(-n2nnnc2SCC(=O)Nc2ccc(C(=O)N3CCCCC3)cc2)c1	-12	-2	·	33*	9	6
NC(N)=N/N=C/c1cccc([N+](=O)[O-])c1O	7	-5	7%	-14	2	-15
COc1ccc(-n2ncc(Cl)c(Cl)c2=O)cc1	-9	-8	8%	-7	1	-74*
Cc1ccc(NC(=O)Cc2noc3ccccc23)cc1	0	-1	-5%	10	2	3
COc1ccc2c(Cl)c(-c3nnc(SCC(=O)c4ccccc4)n3C)sc2c1	-43*	-5	-13%	1	4	20
Cc1c(Cl)cccc1NC(=S)N1CCN(c2ncccn2)CC1	10	-1	15%	-1	2	-11
C=CCOc1ccc(/C=C/C(=O)OCc2csc(CC(=O)Nc3ccccc3C)n2)cc1	-14	-3	-12%	18	16	63
COc1ccc(NC(=O)Nc2ccccc2F)c(C)c1	-37*	-3	0%	-12	2	-19
O=C(CC1CCOCC1)Nc1ccc(Cl)c(Cl)c1	-3	-2	15%	-6	8	0
CCOc1ccc(NS(=O)(=O)c2ccc3c(c2)N(C(C)=O)CC3)cc1	-32*	-5	0%	6	8	-1
COc1nnc(-c2ccc(N3CCOCC3)c(NC(=O)c3ccco3)c2)c2ccccc12	-92*	-2	7%	-4	0	1
COc1ccc(-c2ccc(OC)c([C@H]3[C@H]4C=CC[C@@H](C)[C@@H]4C(=O)N3Cc3ccccc3)c2)cc1	34	0	-2%	-56	8	-52*
COc1ccc(CN2CCCC(C(=O)c3ccc(Cl)cc3)C2)cc1Cn1cccn1 (stereo not drawn)	-6	-3	4%	-12	3	-22
CCCCCCCCN1[C@@H](CC(=O)OC)c2cc(F)ccc2S1(=O)=O	·	·	1%	2	·	16
COc1cccc(CCc2nnc(CCC(=O)N(C)C3CC(C)(C)NC(C)(C)C3)o2)c1	8	4	6%	-4	1	-10
Cc1cccc(NC(=S)NC2CC3CCCC(C2)N3CC(C)C)c1 (stereo not drawn)	-59*	-9	-4%	-5	10	?
SMILES	D1 antag	D1 potentiator	ERG-DNA inh	D3 ag	D1 agonist	DRD3 antagonist
Cc1cccc(C)c1-n1nnnc1C(c1ccnc2ccccc12)N1CCN(C/C=C/c2ccccc2)CC1 (stereo not drawn)	·	·	·	-14	·	-116*
COc1ccc(NC(=O)CSc2nncs2)cc1S(N)(=O)=O	-32*	-2	0%	9	4	19
N#CCSc1nnc(Cc2cccs2)n1C1CCCCC1	-14	-6	-3%	1	1	-15
COc1ccc(CCN(Cc2ccccn2)C(=S)Nc2ccccc2C)cc1OC	3	-4	-1%	-2	6	28
COc1ccc(N/N=C(/C(N)=O)C2=NC(C)(C)Cc3ccccc32)cc1	4	-2	12%	-3	1	2
COc1ccc(C(CNC(=O)COc2cc(C)ccc2Cl)N2CCCCC2)cc1 (stereo not drawn)	9	1	1%	-28	2	-59*
CCOC(=O)C1(CCOc2ccccc2)CCN(Cc2ccc(C(=O)OC)cc2)CC1	-12	-4	17%	-27	7	-60*
CCC(CO)Oc1cc(NCc2ccncc2)c2ncn(C(C)C)c2c1 (stereo not drawn)	·	·	-4%	56*	·	1
COC1=C(c2ccccc2)C(=O)c2ccccc2C1=O	-4	2	-4%	-19	3	?
CCc1ccc2c(CN(C)Cc3ccccc3OC)cc(=O)oc2c1	-31*	-6	-2%	-10	3	1
COc1cc(-c2ccc3c(=O)c4ccccc4sc3c2)cc(OC)c1OC	·	·	7%	60*	·	101
CC(Oc1ccc(F)cc1)C(=O)N(Cc1ccccc1)c1c(N)n(Cc2ccccc2)c(=O)[nH]c1=O (stereo not drawn)	12	-8	2%	5	2	17
C=C1CC2C(CCC3(C)C2CCC3(O)C(C)=O)C2(C)CCC(=O)C=C12 (stereo not drawn)	-51*	-2	-3%	13	4	0
COc1cc2c(cc1OC)C1=C(C#N)CCC(=NC(=O)c3ccco3)N1CC2	-12	-1	1%	1	2	4
Cc1ccc(S(=O)(=O)N2c3ccccc3OCC2C(C)(C)C)cc1 (stereo not drawn)	0	-6	2%	-5	1	-15
